{
  "source": "PubChem BioAssay (NCATS)",
  "key": {"[1]": {"assay": "qHTS for Inhibitors of the Functional Ribonucleoprotein Complex (vRNP) of Lassa (LASV) Arenavirus: Viability assay - alamar blue signal for LASV Primary Screen (AID 1347083; calls by dose curve; tested in HEK293 reporter line; note: nearly all actives have a fitted effect of over 80% in size; note: potency is the fitted concentration of half-maximal effect)"}, "[2]": {"assay": "Cytotoxicity counterscreen for inhibitors of SARS-CoV-2 cell entry (AID 1645845); note: nearly all actives have a fitted effect of over 50% in size; note: potency is the fitted concentration of half-maximal effect; for activity change, negative = cytotoxicity: % is set by controls: 0 for no effect and ±100 for the full control effect", "procedure,_shortened": "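ATP-content luminescence (ATPLite 1step, 15 min RT) read after 48 h compound exposure of Expi293F cells stably expressing human ACE2; normalized to cells-only wells and media-only wells.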"}, "[3]": {"assay": "Primary qHTS to identify inhibitors of SARS-CoV-2 cell entry (AID 1645846); note: nearly all actives have a fitted effect of over 45% in size", "conditions": "activity change, negative = inhibition: at 57.1 µM (top of the series) unless noted", "procedure,_shortened": "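Entry measured by luciferase signal 48 h after adding SARS-CoV-2-S pseudotyped MLV particles to HEK293-ACE2 cells preincubated 1 h with compounds. Normalisation: bald particles and spike particles.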"}, "[4]": {"target": "Nucleoprotein (Lymphocytic choriomeningitis virus (strain Armstrong)) (UniProt P09992)", "sequence (P09992 whole entry, looked up)": "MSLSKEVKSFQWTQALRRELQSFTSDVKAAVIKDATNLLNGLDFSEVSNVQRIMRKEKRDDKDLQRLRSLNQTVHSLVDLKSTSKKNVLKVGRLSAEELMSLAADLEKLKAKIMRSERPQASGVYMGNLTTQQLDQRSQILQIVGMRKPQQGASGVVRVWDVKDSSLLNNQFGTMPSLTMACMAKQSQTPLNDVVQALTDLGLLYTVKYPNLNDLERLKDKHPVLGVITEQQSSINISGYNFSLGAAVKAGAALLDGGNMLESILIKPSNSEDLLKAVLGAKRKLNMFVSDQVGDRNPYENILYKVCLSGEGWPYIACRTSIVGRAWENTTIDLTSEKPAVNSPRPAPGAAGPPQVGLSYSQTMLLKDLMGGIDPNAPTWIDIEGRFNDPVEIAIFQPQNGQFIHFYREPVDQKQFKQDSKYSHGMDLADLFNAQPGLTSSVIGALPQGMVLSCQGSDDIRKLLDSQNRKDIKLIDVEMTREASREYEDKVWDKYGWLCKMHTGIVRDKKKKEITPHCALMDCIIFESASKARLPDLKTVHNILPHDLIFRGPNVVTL", "assay": "qHTS for Inhibitors of the Functional Ribonucleoprotein Complex (vRNP) of Lymphocytic Choriomeningitis Arenaviruses (LCMV): LCMV Primary Screen - GLuc reporter signal (AID 1347086); note: nearly all actives have a fitted effect of over 70% in size; note: potency is the fitted concentration of half-maximal effect; for activity change, negative = inhibition: % is set by controls: 0 for no effect and ±100 for the full control effect"}, "[5]": {"assay": "qHTS for Inhibitors of the Functional Ribonucleoprotein Complex (vRNP) of Lymphocytic Choriomeningitis Arenaviruses (LCMV): Viability assay - alamar blue signal for LCMV Primary Screen (AID 1347085; calls by dose curve; tested in HEK293 reporter line; note: % is set by controls: 0 for no effect and ±100 for the full control effect; nearly all actives have a fitted effect of over 80% in size)"}, "[6]": {"target": "Alpha-galactosidase (Coffea arabica) (UniProt Q42656)", "sequence (Q42656 whole entry, looked up)": "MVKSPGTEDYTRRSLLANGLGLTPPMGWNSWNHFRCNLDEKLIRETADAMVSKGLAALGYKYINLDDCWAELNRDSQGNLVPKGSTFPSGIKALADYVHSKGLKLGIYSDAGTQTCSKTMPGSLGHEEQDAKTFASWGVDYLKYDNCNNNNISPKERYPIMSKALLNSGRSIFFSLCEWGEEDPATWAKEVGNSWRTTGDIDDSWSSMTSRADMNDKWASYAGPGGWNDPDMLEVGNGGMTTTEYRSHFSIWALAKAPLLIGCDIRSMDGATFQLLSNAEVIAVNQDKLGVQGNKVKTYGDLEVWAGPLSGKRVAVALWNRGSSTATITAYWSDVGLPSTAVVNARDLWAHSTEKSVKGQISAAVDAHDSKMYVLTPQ", "assay": "Counterscreen for Glucocerebrosidase Inhibitors: qHTS Assay for Coffee Bean alpha-Galactosidase at pH 4.5 (AID 957; active = well fitted curve in the direction sought with a large enough effect; an effect the other way counts as inactive or inconclusive;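 note: plate controls were enzyme alone for no effect and no enzyme for full effect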)", "procedure,_shortened": "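Fluorogenic qHTS at pH 4.5 (citrate buffer with Tween-20): 2 nM enzyme, 80 uM 4-MU-alpha-galactoside substrate, compound titrated 0.7 nM to 77 uM, 20 min room temperature. Glycine/NaOH stop; 4-MU read Ex 365/Em 440; Hill-equation AC50 against no-enzyme and enzyme controls.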"}, "[7]": {"target": "Alpha-galactosidase (Coffea arabica) (UniProt Q42656)", "assay": "Counterscreen for Glucocerebrosidase Inhibitors: qHTS Assay for Coffee Bean alpha-Galactosidase at pH 5.9 (AID 998; active = well fitted curve in the direction sought with a large enough effect; an effect the other way counts as inactive or inconclusive;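 note: plate controls were uninhibited enzyme for no effect and no-enzyme basal signal for full effect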)", "procedure,_shortened": "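Fluorogenic 4-MU substrate hydrolysis, 80 uM substrate and 2 nM coffee bean alpha-galactosidase, pH 5.9 citrate buffer, 20 min at room temperature, then NaOH/glycine stop. Titration 0.7 nM–77 uM, normalized to no-enzyme and enzyme controls, AC50 via Hill equation.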"}, "[8]": {"assay": "Inducers of the Endoplasmic Reticulum Stress Response (ERSR) in human glioma: Validation (AID 504836; active = well fitted curve in the direction sought with a large enough effect; an effect the other way counts as inactive or inconclusive; note: 0% is about no effect)", "procedure,_shortened": "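ERSR induction read as luciferase luminescence (Bright-Glo, 10 min at room temperature) in stably transfected human U87-MG glioma cells exposed to compounds for 16 h, using GRP78 as sensor.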"}, "[9]": {"assay": "Confirmatory qHTS for VERO E6 Cytotoxicity Assay: Counterscreen for SARS-CoV-2 CPE Assay (AID 1508605); note: potency is the fitted concentration of half-maximal effect; nearly all actives have a fitted effect of over 60% in size"}, "[10]": {"target": "DNA polymerase eta (Homo sapiens) (UniProt Q9Y253)", "sequence (Q9Y253 whole entry, looked up)": "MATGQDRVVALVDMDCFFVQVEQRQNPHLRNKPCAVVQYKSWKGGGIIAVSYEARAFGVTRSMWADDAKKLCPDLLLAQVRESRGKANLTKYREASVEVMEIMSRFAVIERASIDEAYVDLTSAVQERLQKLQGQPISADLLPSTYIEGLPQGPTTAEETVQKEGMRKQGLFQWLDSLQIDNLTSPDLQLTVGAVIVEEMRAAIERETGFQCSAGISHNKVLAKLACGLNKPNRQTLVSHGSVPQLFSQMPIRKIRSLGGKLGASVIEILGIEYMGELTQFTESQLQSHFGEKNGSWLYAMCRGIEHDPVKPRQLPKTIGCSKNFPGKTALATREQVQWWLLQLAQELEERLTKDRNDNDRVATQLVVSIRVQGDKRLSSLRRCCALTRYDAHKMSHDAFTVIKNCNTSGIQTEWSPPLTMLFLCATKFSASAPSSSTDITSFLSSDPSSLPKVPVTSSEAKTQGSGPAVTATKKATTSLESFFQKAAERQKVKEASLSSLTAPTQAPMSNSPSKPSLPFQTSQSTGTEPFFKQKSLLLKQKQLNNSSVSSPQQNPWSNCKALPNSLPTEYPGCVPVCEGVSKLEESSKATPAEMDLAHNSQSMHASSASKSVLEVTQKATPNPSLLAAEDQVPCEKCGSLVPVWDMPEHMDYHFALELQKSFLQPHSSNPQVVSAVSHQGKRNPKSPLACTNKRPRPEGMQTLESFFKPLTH", "assay": "qHTS for Inhibitors of Polymerase Eta: Confirmatory Assay for Cherry-picked Compounds (AID 720502; active = well fitted curve in the direction sought with a large enough effect; an effect the other way counts as inactive or inconclusive; note: potency is the fitted concentration of half-maximal effect)", "conditions": "Pol eta primer extension, TAMRA/BHQ fluorescence, 10 min", "procedure,_shortened": "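Enzyme at 10 nM is mixed with pin-transferred compound and left 15 min at room temperature. Substrate (50 nM final) is then added, and plates are read at 0 min and after 10 min.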"}, "[11]": {"assay": "qHTS profiling of the MIPE4 collection as inhibitors of Plasmodium falciparum (DD2) proliferation (AID 743345; call rule not given here)", "conditions": "P. falciparum Dd2 in erythrocytes, SYBR Green DNA, 72 h; at 28.5 µM (top of the series) unless noted", "procedure,_shortened": "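Parasite DNA was quantified by SYBR Green I fluorescence (ex 485, em 535 nm) after overnight lysis in saponin/Triton buffer at room temperature. Cultures at 0.3% parasitemia and 2.5% hematocrit were first exposed to compound for 72 h at 37 C; signals were normalised to artemisinin (0.29 uM) and vehicle wells.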"}},
  "note": "Results filed as inconclusive are left out. Some of the results follow. The source made the active and inactive calls. Unless noted, calls come from the whole dose curve.",
  "data": [
    {"smiles": "Cn1cc(C2=C(c3c4n(c5ccccc35)CCC(CN)C4)C(=O)NC2=O)c2ccccc21", "note": "(configuration not stated)", "values": [
      {"measurement": "Potency", "setting": "[1]", "result": "17.2 µM (active)"},
      {"measurement": "activity change, negative = cytotoxicity", "setting": "[2]", "result": "-8.45% [at 11.3 µM] (inactive)"},
      {"measurement": "activity change, negative = inhibition", "setting": "[3]", "result": "-9.15% [at 11.3 µM]"}
    ]},
    {"smiles": "CNC(=O)c1ccc(Nc2cc(Nc3ccccc3S(=O)(=O)C(C)C)c3cc[nH]c3n2)nc1", "values": [
      {"measurement": "Potency", "setting": "[1]", "result": "8.63 µM (active)"},
      {"measurement": "Potency", "setting": "[4]", "result": "27.3 µM (active)"}
    ]},
    {"smiles": "CCCCC[C@H]1CCCCC[C@@H](O)C[C@H](O)[C@H](O)/C=C/C(=O)O1", "values": [
      {"measurement": "Potency", "setting": "[5]", "result": "inactive"}
    ]},
    {"smiles": "C[C@@H](NC(=O)c1ncnc(N)c1Cl)c1ncc(C(=O)Nc2cc(C(F)(F)F)c(Cl)cn2)s1", "values": [
      {"measurement": "Potency", "setting": "[1]", "result": "24.3 µM (active)"},
      {"measurement": "Potency", "setting": "[2]", "result": "inactive"},
      {"measurement": "activity change, negative = inhibition", "setting": "[3]", "result": -12.7, "unit": "%"}
    ]},
    {"smiles": "CN(C)N=Nc1nc[nH]c1C(N)=O", "values": [
      {"measurement": "Potency", "setting": "[1]", "result": "17.2 µM (active)"},
      {"measurement": "Potency", "setting": "[2]", "result": "inactive"}
    ]},
    {"smiles": "CC(C)CNc1ccnc(NCc2csc(-c3ccccc3)n2)n1", "values": [
      {"measurement": "Potency", "setting": "[1]", "result": "13.7 µM (active)"},
      {"measurement": "Potency", "setting": "[4]", "result": "15.3 µM (active)"},
      {"measurement": "Potency", "setting": "[2]", "result": "22.4 µM (active)"}
    ]},
    {"smiles": "c1ccc2c(Cc3c[nH]c4ccccc34)c[nH]c2c1", "values": [
      {"measurement": "Potency", "setting": "[1]", "result": "4.32 µM (active)"},
      {"measurement": "Potency", "setting": "[4]", "result": "13.7 µM (active)"},
      {"measurement": "Potency", "setting": "[2]", "result": "inactive"}
    ]},
    {"smiles": "Cc1cc(C(=O)N2CCN(c3cccc(Cl)c3)CC2)n(-c2ccccc2)n1", "values": [
      {"measurement": "Potency", "setting": "[1]", "result": "0.611 µM (active)"},
      {"measurement": "Potency", "setting": "[4]", "result": "6.85 µM (active)"},
      {"measurement": "Potency", "setting": "[2]", "result": "inactive"}
    ]},
    {"smiles": "COc1ccc(C=Cc2cc(OC)c(OC)c(OC)c2)cc1NC(=O)[C@H](N)CO", "values": [
      {"measurement": "Potency", "setting": "[1]", "result": "0.0022 µM (active)"},
      {"measurement": "Potency", "setting": "[4]", "result": "inactive"},
      {"measurement": "activity change, negative = inhibition", "setting": "[3]", "result": -66.1, "unit": "%"}
    ]},
    {"smiles": "CC1=C(CC(=O)O)c2cc(F)ccc2C1=Cc1ccc(S(C)=O)cc1", "note": "(configuration not stated)", "values": [
      {"measurement": "Potency", "setting": "[1]", "result": "38.5 µM (active)"},
      {"measurement": "Potency", "setting": "[2]", "result": "inactive"},
      {"measurement": "activity change, negative = inhibition", "setting": "[3]", "result": -11.8, "unit": "%"}
    ]},
    {"smiles": "COc1cc2ncnc(Nc3cccc(Br)c3)c2cc1OC", "values": [
      {"measurement": "Potency", "setting": "[1]", "result": "0.344 µM (active)"},
      {"measurement": "Potency", "setting": "[2]", "result": "inactive"},
      {"measurement": "activity change, negative = inhibition", "setting": "[3]", "result": -19.5, "unit": "%"}
    ]},
    {"smiles": "O=C1OC[C@H](Cc2ccc3c(c2)OCO3)/C1=C\\c1ccc2c(c1)OCO2", "values": [
      {"measurement": "Potency", "setting": "[5]", "result": "inactive"}
    ]},
    {"smiles": "Cc1c(Cn2c(C)nc3c(C(=O)O)cc(N4CCOCC4)cc32)cccc1C(F)(F)F", "values": [
      {"measurement": "Potency", "setting": "[1]", "result": "1.09 µM (active)"},
      {"measurement": "Potency", "setting": "[2]", "result": "inactive"}
    ]},
    {"smiles": "CNC1CCC(N(Cc2cccc(-c3ccncc3)c2)C(=O)c2sc3ccccc3c2Cl)CC1", "note": "(configuration not stated)", "values": [
      {"measurement": "Potency", "setting": "[1]", "result": "30.6 µM (active)"},
      {"measurement": "Potency", "setting": "[4]", "result": "10.9 µM (active)"},
      {"measurement": "Potency", "setting": "[2]", "result": "31.6 µM (active)"}
    ]},
    {"smiles": "CCOC(=O)C1=C(C)NC(=S)NC1c1cccc(O)c1", "note": "(configuration not stated)", "values": [
      {"measurement": "Potency", "setting": "[1]", "result": "0.344 µM (active)"},
      {"measurement": "Potency", "setting": "[2]", "result": "inactive"}
    ]},
    {"smiles": "O=C1NC(=O)c2cc(Nc3ccccc3)c(Nc3ccccc3)cc21", "values": [
      {"measurement": "outcome", "setting": "[6]", "result": "inactive"},
      {"measurement": "outcome", "setting": "[7]", "result": "inactive"},
      {"measurement": "outcome", "setting": "[8]", "result": "inactive"},
      {"measurement": "Potency", "setting": "[1]", "result": "inactive"},
      {"measurement": "Potency", "setting": "[9]", "result": "11.2 µM (active)"}
    ]},
    {"smiles": "Cc1c(NC(=O)OC[C@@H]2COCCN2)cn2ncnc(Nc3ccc4c(cnn4Cc4cccc(F)c4)c3)c12", "values": [
      {"measurement": "Potency", "setting": "[1]", "result": "1.22 µM (active)"},
      {"measurement": "Potency", "setting": "[9]", "result": "11.2 µM (active)"},
      {"measurement": "Potency", "setting": "[2]", "result": "inactive"}
    ]},
    {"smiles": "Cc1cnc(Nc2ccc(CN3CCOCC3)cc2)nc1Nc1cccc(S(=O)(=O)NC(C)(C)C)c1", "values": [
      {"measurement": "Potency", "setting": "[1]", "result": "4.32 µM (active)"},
      {"measurement": "Potency", "setting": "[2]", "result": "12.6 µM (active)"}
    ]},
    {"smiles": "C[C@@H]1C[C@@H]2O[C@H]2/C=C\\C=C\\C(=O)Cc2c(Cl)c(O)cc(O)c2C(=O)O1", "values": [
      {"measurement": "Potency", "setting": "[10]", "result": "26.9 µM (active)"},
      {"measurement": "Potency", "setting": "[1]", "result": "6.31 µM (active)"}
    ]},
    {"smiles": "C#Cc1cccc(Nc2ncnc3cc(OCCOC)c(OCCO)cc23)c1", "values": [
      {"measurement": "parasite growth remaining, % of DMSO control (lower = more inhibition)", "setting": "[11]", "result": 36.9, "unit": "%"},
      {"measurement": "Potency", "setting": "[1]", "result": "10.9 µM (active)"},
      {"measurement": "Potency", "setting": "[2]", "result": "inactive"}
    ]}
  ]
}
